The text below walks through data of PubChem BioAssay (NCI).

The panel holds about 79,000 compounds, 15% with a hit somewhere; the sample as a whole holds those more often. Values without a mark were called inactive. Calls of active or inactive are those of the source. Cut-off read from the data, not from the text of the source: active = growth inhibition above about 70%; inactive = the rest.

The nature of assay [1]: NCI Yeast Anticancer Drug Screen. Data for the rad50 strain (AID 155).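 Note: 0% = growth of vehicle-only cultures of the same strain.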 As to conditions: S. cerevisiae rad50 strain growth inhibition, active compounds read high. The method in brief: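 Growth of the mutant yeast was measured after compound exposure and referenced to vehicle-treated cultures.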
A short description of assay [2]: NCI Yeast Anticancer Drug Screen. Data for the mec2-1 strain (AID 157). As to conditions: S. cerevisiae mec2-1 strain, active compounds read high. The method in brief:
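Yeast mec2-1 mutant treated with compound. Readout: growth inhibition vs vehicle controls.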

The nature of assay [3]: NCI Yeast Anticancer Drug Screen. Data for the sgs1 mgt1 strain (AID 161).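 Note: 0% = growth of cultures given vehicle only.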 To be noted: S. cerevisiae sgs1 mgt1 strain, active compounds read high. An outline of the steps:
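Test agents were incubated with a DNA-repair-mutant yeast strain. Growth was then read and compared against vehicle-treated controls.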

Assay [4] can be described thus: NCI Yeast Anticancer Drug Screen. Data for the cln2 rad14 strain (AID 165).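 Note: 0% = growth equal to vehicle treated cultures.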 To be noted: S. cerevisiae cln2 rad14 strain, active compounds read high. An outline of the steps: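 cln2 rad14 yeast strain; compound exposure; growth inhibition read vs vehicle controls.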
A short description of assay [5]: NCI Yeast Anticancer Drug Screen. Data for the bub3 strain (AID 167). As to conditions: S. cerevisiae bub3 mutant strain, active compounds read high. An outline of the steps: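 Whole-cell yeast assay. The mutant strain was incubated with compounds, and growth inhibition was determined by comparison with vehicle-treated cells.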
Assay [6] in a line: NCI Yeast Anticancer Drug Screen. Data for the mlh1 rad18 strain (AID 175). To be noted: S. cerevisiae mlh1 rad18 strain growth inhibition, active compounds read high. The method in brief:
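Yeast w/ defined DNA-repair lesions; compound exposure; growth vs vehicle controls → % inhibition.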

[7] abbreviates: at 5.0 µM (retest, dose inferred, filed as 0.5).
Where [8] appears, read: at 50.0 µM (retest, dose inferred, filed as 5.0).

As for `CC(C)(Cl)C(Cl)CC/C(CBr)=C(\Cl)CBr` (stereo not given), the growth inhibition in assay [1] (setting [7]) was 10%; in assay [1] (setting [8]) it was 99% (active); in assay [1] (at 50.0 µM), 73.5% (active); in assay [2] (setting [7]), 17%; in assay [2] (setting [8]) it was 99% (active); in assay [2] (at 50.0 µM), 92.3% (active). Moreover, the growth inhibition in assay [3] (setting [7]) was -11%; in assay [3] (setting [8]), 98% (active); in assay [3] (at 50.0 µM), 92% (active); in assay [4] (setting [7]) it was 21%; in assay [4] (setting [8]), 95% (active); in assay [4] (at 50.0 µM) it was 90.2% (active). In addition, the growth inhibition in assay [5] (setting [7]) is 4%; in assay [5] (setting [8]) it was 94% (active); in assay [5] (at 50.0 µM) it was 92% (active); in assay [6] (setting [7]) it was 11%; in assay [6] (setting [8]), 99% (active); in assay [6] (at 50.0 µM), 4.4%.

`c1csc(CNCc2cccs2)c1`: the growth inhibition in assay [1] (setting [7]) is -3%; in assay [1] (setting [8]) it was -5%; in assay [1] (at 50.0 µM), -13.9%; in assay [2] (setting [7]), -2%; in assay [2] (setting [8]), 1%; in assay [2] (at 50.0 µM), 1.45%. In addition, the growth inhibition was -1% in assay [3] (setting [7]); -5% in assay [3] (setting [8]); -1.2% in assay [3] (at 50.0 µM); -4% in assay [4] (setting [7]); -4% in assay [4] (setting [8]); -23.4% in assay [4] (at 50.0 µM). Moreover, the growth inhibition in assay [5] (setting [7]) was -1%; in assay [5] (setting [8]) it was -5%; in assay [5] (at 50.0 µM), 1.3%; in assay [6] (setting [7]) it was 0%; in assay [6] (setting [8]), -7%; in assay [6] (at 50.0 µM), 37.3%.

On to `COc1cccc2c1N[S@](=O)S2`, for which the growth inhibition was -12% in assay [1] (setting [7]); 95% (active) in assay [1] (setting [8]); 86.9% (active) in assay [1] (at 50.0 µM); -12% in assay [2] (setting [7]); 94% (active) in assay [2] (setting [8]); 90.2% (active) in assay [2] (at 50.0 µM). Further, the growth inhibition in assay [3] (setting [7]) was 1%; in assay [3] (setting [8]), 68%; in assay [3] (at 50.0 µM), 77.9% (active); in assay [4] (setting [7]), -2%; in assay [4] (setting [8]), 33%; in assay [4] (at 50.0 µM) it was 30%. For the same compound, the growth inhibition is 1% in assay [5] (setting [7]); 95% (active) in assay [5] (setting [8]); 95.5% (active) in assay [5] (at 50.0 µM); -11% in assay [6] (setting [7]); 77% (active) in assay [6] (setting [8]); 69.9% in assay [6] (at 50.0 µM).

For the compound `COc1ccc(C2C3CCCC(C(c4ccc(OC)cc4)N2C)C32NC(=O)NC2=O)cc1` (stereo not given), the growth inhibition in assay [1] (setting [7]) was 63%; in assay [1] (setting [8]), 98% (active); in assay [1] (at 50.0 µM), 97.2% (active); in assay [2] (setting [7]) it was 25%; in assay [2] (setting [8]), 98% (active); in assay [2] (at 50.0 µM), 98% (active). For the same compound, the growth inhibition was 23% in assay [3] (setting [7]); 98% (active) in assay [3] (setting [8]); 97.8% (active) in assay [3] (at 50.0 µM); 2% in assay [4] (setting [7]); 97% (active) in assay [4] (setting [8]); 97.2% (active) in assay [4] (at 50.0 µM). Further, the growth inhibition was 3% in assay [5] (setting [7]); 97% (active) in assay [5] (setting [8]); 97.8% (active) in assay [5] (at 50.0 µM); 29% in assay [6] (setting [7]); 95% (active) in assay [6] (setting [8]); 97.6% (active) in assay [6] (at 50.0 µM).

Regarding `COc1ccc2ccccc2c1Cc1c(OC)ccc2ccccc12`, the growth inhibition was -2% in assay [1] (setting [7]); 98% (active) in assay [1] (setting [8]); -11.7% in assay [1] (at 50.0 µM); -2% in assay [2] (setting [7]); 98% (active) in assay [2] (setting [8]); 8.65% in assay [2] (at 50.0 µM). Also, the growth inhibition is -2% in assay [3] (setting [7]); 98% (active) in assay [3] (setting [8]); -2.7% in assay [3] (at 50.0 µM); -15% in assay [4] (setting [7]); 98% (active) in assay [4] (setting [8]); 7.65% in assay [4] (at 50.0 µM). The growth inhibition is -5% in assay [5] (setting [7]); 98% (active) in assay [5] (setting [8]); -6.35% in assay [5] (at 50.0 µM); 0% in assay [6] (setting [7]); 98% (active) in assay [6] (setting [8]); 9.35% in assay [6] (at 50.0 µM).
